Counter-ions that a name gives are not always drawn.
Columns and labels:
Test in all cases: thermal shift delta Tm vs DMSO control; higher = stronger stabilization (binding)
Settings in all cases: 12.5 µM; protein concentration 2 µM
LOC_OS01G01410-cb001 = tested on: LOC_OS01G01410-cb001
Outline: (§1)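 Purified, E. coli-expressed rice kinase domain constructs were tested by differential scanning fluorimetry in 96-well plates: 19.5 μl of 2 μM kinase in 100 mM potassium phosphate pH 7.5, 150 mM NaCl, 10% glycerol, 5 × SYPRO Orange, plus compound in DMSO. Fluorescence was read from 25°C to 95°C at 0.05°C/s. Melting temperatures came from Boltzmann fits, and the shift is the triplicate mean relative to protein with DMSO alone.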

LOC_OS01G02750-cb003 = tested on: LOC_OS01G02750-cb003
Outline: as §1

LOC_OS01G10900-cb004 = tested on: LOC_OS01G10900-cb004
Outline: as §1

LOC_OS01G13800-cb001 = tested on: LOC_OS01G13800-cb001
Outline: as §1

LOC_OS01G14860-cb001 = tested on: LOC_OS01G14860-cb001
Outline: as §1

LOC_OS01G21960-cb002 = tested on: LOC_OS01G21960-cb002
Outline: as §1

LOC_OS01G39600-cb002 = tested on: LOC_OS01G39600-cb002
Outline: as §1

LOC_OS01G48390-cb002 = tested on: LOC_OS01G48390-cb002
Outline: as §1

LOC_OS01G51400-cb002 = tested on: LOC_OS01G51400-cb002
Outline: as §1

LOC_OS01G52050-cb004 = tested on: T1, LOC_OS01G52050-cb004
T1 sequence (whole entry): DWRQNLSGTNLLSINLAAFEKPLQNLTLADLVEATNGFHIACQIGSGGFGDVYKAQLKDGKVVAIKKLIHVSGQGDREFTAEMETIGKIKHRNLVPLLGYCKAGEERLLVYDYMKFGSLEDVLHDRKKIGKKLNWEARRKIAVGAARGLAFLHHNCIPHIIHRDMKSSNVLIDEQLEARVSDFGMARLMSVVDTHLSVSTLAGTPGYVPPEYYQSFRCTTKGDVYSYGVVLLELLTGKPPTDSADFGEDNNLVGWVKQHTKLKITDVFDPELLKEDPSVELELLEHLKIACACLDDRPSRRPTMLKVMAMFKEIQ
Outline: as §1

LOC_OS01G57100-cb003 = tested on: LOC_OS01G57100-cb003
Outline: as §1

LOC_OS01G60330-cb001 = tested on: LOC_OS01G60330-cb001
Outline: as §1

LOC_OS01G60700-cb002 = tested on: LOC_OS01G60700-cb002
Outline: as §1

LOC_OS01G63280-cb003 = tested on: LOC_OS01G63280-cb003
Outline: as §1

LOC_OS01G67340-cb003 = tested on: LOC_OS01G67340-cb003
Outline: as §1

LOC_OS01G70970-cb002 = tested on: LOC_OS01G70970-cb002
Outline: as §1

LOC_OS02G07810-cb001 = tested on: LOC_OS02G07810-cb001
Outline: as §1

LOC_OS02G08530-cb003 = tested on: LOC_OS02G08530-cb003
Outline: as §1

LOC_OS02G14120-cb001 = tested on: LOC_OS02G14120-cb001
Outline: as §1

LOC_OS02G17970-cb001 = tested on: LOC_OS02G17970-cb001
Outline: as §1

SMILES	thermal shift delta Tm (LOC_OS01G01410-cb001) [°C]	thermal shift delta Tm (LOC_OS01G02750-cb003) [°C]	thermal shift delta Tm (LOC_OS01G10900-cb004) [°C]	thermal shift delta Tm (LOC_OS01G13800-cb001) [°C]	thermal shift delta Tm (LOC_OS01G14860-cb001) [°C]	thermal shift delta Tm (LOC_OS01G21960-cb002) [°C]	thermal shift delta Tm (LOC_OS01G39600-cb002) [°C]	thermal shift delta Tm (LOC_OS01G48390-cb002) [°C]	thermal shift delta Tm (LOC_OS01G51400-cb002) [°C]	thermal shift delta Tm (LOC_OS01G52050-cb004) [°C]	thermal shift delta Tm (LOC_OS01G57100-cb003) [°C]	thermal shift delta Tm (LOC_OS01G60330-cb001) [°C]	thermal shift delta Tm (LOC_OS01G60700-cb002) [°C]	thermal shift delta Tm (LOC_OS01G63280-cb003) [°C]	thermal shift delta Tm (LOC_OS01G67340-cb003) [°C]	thermal shift delta Tm (LOC_OS01G70970-cb002) [°C]	thermal shift delta Tm (LOC_OS02G07810-cb001) [°C]	thermal shift delta Tm (LOC_OS02G08530-cb003) [°C]	thermal shift delta Tm (LOC_OS02G14120-cb001) [°C]	thermal shift delta Tm (LOC_OS02G17970-cb001) [°C]
Cc1cn(-c2cc(NC(=O)c3ccc(C)c(Nc4nccc(-c5cccnc5)n4)c3)cc(C(F)(F)F)c2)cn1 [Nilotinib (AMN-107)]	1.05	0.56	0.78	-0.11	0.32	0.28	0.67	0.45	0.48	-0.02	0.85	1.29	0.99	0.49	-0.08	0.3	0.5	0.55	0.37	0.01
COc1ccc(-c2nc(N3CCOCC3)c3sc(CN(C)c4ncc(C(=O)NO)cn4)cc3n2)cn1	0.62	1.67	0.67	0.23	0.42	0.88	0.28	0.53	0.43	-0.17	2.79	1.04	0.58	0.34	0.21	0.21	1.31	0.97	0.54	0.14
Cc1[nH]c(/C=C2\C(=O)Nc3ccc(S(=O)(=O)N(C)c4cccc(Cl)c4)cc32)c(C)c1C(=O)N1CCN(C)CC1	1.44	2.62	0.43	0.07	0.57	0.44	-0.1	0.18	0.14	1.01	1.03	5.91	0.86	-0.04	-0.53	0.47	-0.12	3.7	8.19	-0.27
Cc1cnc(NC(=O)Nc2cc(Br)c(C)cc2OC[C@@H]2CNCCO2)cn1	0.41	0.39	0.37	-0.12	0.81	0.58	0.24	1.82	0.02	2.33	0.95	0.18	0.72	0.14	0.03	0.38	0.19	2.28	0.85	0.19
CN1CCC(CNc2ccc3ncc(-c4cccc(OC(F)(F)F)c4)n3n2)CC1 [SGI-1776 free base]	0.34	4.11	3.96	0.13	0.51	2.41	0.68	0.82	0.07	3.81	0.83	0.19	0.47	0.98	-0.25	1.79	0.42	2.78	7.23	-0.26
O=C1CCc2c(Oc3ccc4c(c3)[C@@H]3[C@H](O4)[C@H]3c3nc4cc(C(F)(F)F)ccc4[nH]3)ccnc2N1 [Lifirafenib (BGB-283)]	1.01	3.41	2.3	1.54	5.38	1.8	0.61	1.85	0.55	2.71	2.04	3.33	1.67	8.07	1.66	0.46	1.17	1.38	2.67	2.49
COc1cc2ncc(-c3ccccc3)nc2cc1OC [Tyrphostin AG 1296]	2.03	1.6	0.44	-0.26	0.28	0	0.47	0.55	0.63	1.69	0.4	3.29	1.32	1.35	1.24	0.75	-0.01	1.3	2.29	0.27
CCCCCCCCCCCCCCCCn1cc[n+](Cc2ccccc2)c1C	-2.01	-7.84	-4.55	-6.34	-18.6	-3.32	-5.39	-5.85	-9.26	-3.57	-6.09	0.5	-2.72	-7.84	-1.74	-4.15	-4.78	-0.96	-1.51	-2.91
COc1cc(Nc2ncc(F)c(Nc3ccc4c(n3)N(COP(=O)(O)O)C(=O)C(C)(C)O4)n2)cc(OC)c1OC [R788 (Fostamatinib) Disodium]	0.8	1.55	0.2	0.19	1.64	1.94	5.17	0.57	0.49	1.51	1.79	1.17	1.17	1.12	0.57	1.43	0.47	0.82	5.05	1.55
COc1cc2c3cc1Oc1c(OC)c(OC)cc4c1[C@@H](Cc1ccc(O)c(c1)Oc1ccc(cc1)C[C@@H]3N(C)CC2)N(C)CC4 [Berbamine (dihydrochloride)]	-0.04	0.3	0.03	-0.62	-0.18	0.36	-0.05	0.32	-0.01	0.22	1.3	-0.73	1.22	-0.06	0.28	0.03	-0.23	1.1	0.03	-0.21
C[S+]([O-])c1ccc(-c2nc(-c3ccc(F)cc3)c(-c3ccncc3)[nH]2)cc1 (stereo not given)	1.61	-0.29	0.57	0.79	2.49	1.22	0.18	0.4	-0.08	0.5	1.65	1.11	1.91	1.11	-0.03	0.63	1.46	1.44	1.3	0.84
Nc1cccc(S(=O)(=O)N2CCCN(S(=O)(=O)c3ccc4c(c3)OCCO4)CC2)c1	0.49	1.98	0.15	0.22	0.23	0.8	-0.77	3.24	0.46	0.19	0.46	0.53	0.59	-0.02	0.27	0.17	0.54	0.32	0.21	0.7
CC(C)(C)c1cc(NC(=O)Nc2ccc(Oc3ccnc4[nH]c(=O)cnc34)cc2F)n(-c2ccccc2)n1	-0.24	1.82	0.63	0.95	6.67	0.63	0.19	0.23	0.46	0.84	1.77	1.69	1.38	10.7	0.45	0.73	0.8	1.22	4.49	2.69
C=CC(=O)Nc1cccc(Sc2nc(Nc3ccc(N4CCN(C)CC4)cc3)ncc2Cl)c1	3.81	1.58	5.27	-0.1	1.89	0.88	6.99	7.06	1.43	4.22	-1.98	1.15	0.75	0.45	0.87	7.21	0.82	2.38	6.55	0.58
Cn1cc(/C=C2\C(=O)Nc3cccnc32)c2ccccc21	3.9	0.74	1.42	-0.51	0.68	1.44	-0.03	1.92	0.44	1.86	1.08	12.1	1.27	0.58	2.54	4.16	1.32	4.2	3.15	1.08
CO[C@H]1C[C@@H]2CC[C@@H](C)[C@@](O)(O2)C(=O)C(=O)N2CCCC[C@H]2C(=O)O[C@H]([C@H](C)C[C@@H]2CC[C@@H](OCCO)[C@H](OC)C2)CC(=O)[C@H](C)/C=C(\C)[C@@H](O)[C@@H](OC)C(=O)[C@H](C)C[C@H](C)/C=C/C=C/C=C/1C [Everolimus (RAD001)]	1.13	-1.72	0.03	0.16	-0.41	0.16	0.54	0.33	-0.03	0.35	0.99	1.72	0.6	0.26	-0.17	-0.1	0.75	0.55	1.17	0.76
C[C@@H]1CN(C(=O)c2ccc(NC(=O)c3cc(O[C@H](C)c4c(Cl)ccc(F)c4Cl)c(N)nn3)cc2)C[C@H](C)N1 [Ensartinib (X-396)]	2.83	1.44	2.67	-0.39	0.08	0.04	0.4	5.02	-0.19	3.28	4.79	-0.22	0.66	-0.05	7.25	0.84	0.09	2.29	12	0.57
COc1ccc(C(=O)Nc2sc3c(c2C(N)=O)CCCC3)cc1OC	0.61	0.58	0.36	0.6	0.19	0.49	0.46	0.85	0.45	1.28	1.3	1.24	1.23	0.62	1.69	0.41	1.01	2.12	2.58	0.27
FC(F)c1nc2ccccc2n1-c1nc(N2CCOCC2)nc(N2CCOCC2)n1	0.85	0.92	0.18	0.89	-0.06	0.23	0.94	0.8	0.35	0.72	0.81	1.34	1.13	0.27	-0.18	0.47	0.59	0.83	0.41	0.88
CN(C)CCCn1cc(C2=C(c3c[nH]c4ccccc34)C(=O)NC2=O)c2ccccc21	0.25	0.71	0.3	0.25	1.17	2.73	0.78	-0.07	0.26	-0.04	0.59	1.19	0.85	0.38	0.56	0.73	0.35	0.74	0.09	0.48
CO[C@H]1C[C@@H]2CC[C@@H](C)[C@@](O)(O2)C(=O)C(=O)N2CCCC[C@H]2C(=O)O[C@H]([C@H](C)C[C@@H]2CC[C@@H](O)[C@H](OC)C2)CC(=O)[C@H](C)/C=C(\C)[C@@H](O)[C@@H](OC)C(=O)[C@H](C)C[C@H](C)/C=C/C=C/C=C/1C [Rapamycin (Sirolimus)]	0.87	0.22	-0.07	-0.01	0.33	0.21	0.05	0.16	0.12	-0.13	1.56	1.82	1.04	0.14	-0.59	0.17	0.45	0.43	1	0.46
O=C(NCCCNc1nc(Nc2cccc(NC(=O)N3CCCC3)c2)ncc1I)c1cccs1	4.61	2.64	1.85	-0.09	5.77	3.44	8.52	2.91	1.38	10.7	1.91	11.8	0.35	0.47	2.07	8.4	1.11	2.77	9.13	0.49
CN1c2ccccc2C(=O)Nc2cnc(Nc3ccc(N4CCC(O)CC4)cc3)nc21	0.94	1.24	3	-0.58	0.36	0.64	0.1	0.29	0.1	0.63	0.2	1.06	0.97	2.56	1.01	2.61	0.39	0.74	11.1	0.53
CN(C)CCOc1ccc(-c2nc(-c3ccncc3)c(-c3ccc4c(c3)CC/C4=N\O)[nH]2)cc1	1.77	0.07	3.19	0.05	0.42	-0.07	0.16	1.16	0.46	0.22	1.76	0.92	0.49	0.02	-0.45	0.15	1.2	0.96	-0.05	-0.1

Source: the supplement of paper PMC9694430
